From PubChem BioAssay come the findings set out here.

A number with no mark means an inactive call. No rule for the calls is given here.

The target in this test is Pantothenate synthetase (Mycobacterium tuberculosis (strain ATCC 25618 / H37Rv)) (UniProt P9WIL5). The test is described as follows: Recombinant Mtb pantothenate synthetase (PanC) inhibitors, coupled enzyme, confirmatory (AID 375).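 Also: 0% = full reaction with vehicle and 100% = no enzyme background.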 Particulars: coupled enzyme assay; at 10 µM, active compounds read high.
Sequence of Pantothenate synthetase (Mycobacterium tuberculosis (strain ATCC 25618 / H37Rv)) (P9WIL5 whole entry, looked up): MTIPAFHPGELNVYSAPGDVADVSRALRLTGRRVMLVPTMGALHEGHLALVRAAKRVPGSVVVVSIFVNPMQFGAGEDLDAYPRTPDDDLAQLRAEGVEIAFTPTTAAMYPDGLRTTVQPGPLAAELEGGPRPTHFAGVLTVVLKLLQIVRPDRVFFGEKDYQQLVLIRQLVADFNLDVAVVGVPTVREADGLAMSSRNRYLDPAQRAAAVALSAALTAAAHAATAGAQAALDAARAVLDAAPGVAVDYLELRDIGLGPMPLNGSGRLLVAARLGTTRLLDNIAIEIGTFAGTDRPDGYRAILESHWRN
The inhibition is the relative decrease from the control value, in per cent. In the case of `COc1ccccc1NC(=O)Cn1nnc(-c2ccccc2NC(=O)c2ccco2)n1`, the inhibition was 0%.
As for `COc1ccc(-c2nnn(CCc3nn[nH]n3)n2)cc1OC`, the figure is 0%; as for `CC1Oc2ccccc2N(CC(=O)NCc2cccs2)C1=O` (stereo not drawn), 0%.
The result for `Cc1nc2ccccc2c(=O)n1NC(=O)c1ccc(F)cc1Cl` reads 5%; that for `O=C(O)c1ccc(COc2c(F)c(F)c(F)c(F)c2F)o1`, 0%.
As for `CCC(=O)N1CCc2cc(S(=O)(=O)CCC(=O)Nc3ccc(F)c(F)c3)ccc21`, the figure is 0%; as for `COc1cccc(C2C3=C(N=C4SCC(=O)N42)c2ccccc2CC3)c1OC` (stereo not drawn), 4%; as for `CC(C)c1nccn1S(=O)(=O)c1cc(Cl)ccc1Cl`, 0%.
On to `CCOc1ccccc1OCCCCN1CCCC1`, for which the inhibition is 9%.
As for `CC(CN1CCOCC1)(NS(=O)(=O)c1ccccc1)c1ccccc1` (stereo not drawn), the figure is 1%; as for `CCOC(=O)c1ccc(NC(=O)CSCc2ccco2)cc1`, 0%.
The result for `CN1C(=O)C2(NCCc3c2[nH]c2ccccc32)c2ccccc21` (stereo not drawn) reads 1%; that for `Cc1ccc(S(=O)(=O)Nc2cc(C(=O)O)ccc2N2CCCCC2)cc1`, 0%; that for `Cc1nn(C(=O)c2ccoc2C)c(N)c1-c1ccccc1`, 2%.
As for `Cc1ccc(S(=O)(=O)N2CCN(c3nc(C)nc4sc(C)c(C)c34)CC2)cc1`, the figure is 2%; as for `Cn1c(SCC(=O)Nc2ccc3c(c2)OCO3)nnc1-c1cnccn1`, 1%; as for `CCCCOc1ccccc1NC(=O)c1ccco1`, 0%.
Consider `Nn1c(Cc2ccccc2F)nnc1SCC(=O)N1CC(=O)Nc2ccccc21`, for which the inhibition was 0%.
